# Results taken from PubChem BioAssay AID463173 (ICCB-Longwood Screening Facility, Harvard Medical School, 2010).
# About 1,700 (3.3%) of roughly 52,000 compounds were called active. Rule as the data show it: active = survival mostly below about 52% (no sharp cut-off); inactive = mostly above about 56%. The list comes from a sample in which actives are over-represented; it also holds similar structures and randomly drawn compounds.
# System: Wild type
# Assay: growth inhibition of S. aureus wild type versus tarO mutant, primary screen, teichoic acid synthesis inhibitors, RN4220, OD600 (AID 463173)
# Settings: S. aureus RN4220 wild type/DeltatarO growth, OD600, 18 h, stronger effect = lower value, screened at 18.75 µg/mL (by protocol)
row,Structure (SMILES),survival
1,COc1cc(OC)c(NS(=O)(=O)c2c(C(=O)N3CCC(C)CC3)c(C)n(C)c2C)cc1Cl,-1% (active)
2,Cc1cc(C)c(S(=O)(=O)N2CCN(Cc3nc4ccc(C)cc4o3)CC2)c(C)c1,73% (inactive)
3,Cc1oc(-c2cccc(Cl)c2)nc1CN1CCCC(C(=O)NCc2ccc(F)cc2)C1 (centres undefined),64% (inactive)
4,CCN(CC)c1nc(-c2ccccc2)nc2ccccc12,108% (inactive)
5,N#Cc1c(-n2ncnc2-c2ccccc2C(F)(F)F)sc2c1CCCCC2,4% (active)
6,CCOC(=O)c1cc2sccc2n1CC(=O)NC(C)C,100% (inactive)
7,Cc1ccc(C(=O)c2cn(Cc3ccc(F)cc3)c3nc(C)ccc3c2=O)cc1,95% (inactive)
8,CSc1ccc(C(=O)Nc2ccc(-c3nc4ccccc4s3)c(O)c2)cc1,0% (active)
9,COc1ccc(C(=O)/C=C/c2cn(CC(O)CN3CCc4ccccc43)c3ccccc23)cc1OC (centres undefined),87% (inactive)
10,N#Cc1c(-n2ncnc2-c2ccc(Br)cc2)sc2c1CCCCC2,2% (active)
11,Cc1cccc(-c2noc(CN(C(=O)COc3ccc(Br)cc3C)C(C)C)n2)c1,30% (inactive)
12,CC1(c2ccccc2)CC(C)(C)N(C(=O)c2ccccc2Cl)c2ccccc21 (centres undefined),-2% (active)
13,COc1ccc(C(=O)NCc2ccc3c(c2)CCN3C(=O)c2ccccc2)cc1,82% (inactive)
14,CCOc1ccc(Nc2c(S(=O)(=O)c3ccccc3)cnc3ccc(CC)cc23)cc1,4% (active)
15,CCOC(=O)c1c(NC(=O)COc2ccc(F)cc2)sc2c1CCC(C)C2 (centres undefined),69% (inactive)
16,COc1cccc(/C=C/c2nc(C#N)c(N3CCCCC3)o2)c1,67% (inactive)
17,CC1CCN(c2nc(-c3ccc(Br)cc3)nc3ccccc23)CC1,105% (inactive)
18,CCn1c2ccccc2c2cc(NC(=O)COc3cccc(C)c3)ccc21,34% (inactive)
19,CCOC(=O)C1CCCN(C(=O)Cn2ncc3c4ccccc4n(Cc4ccccc4)c3c2=O)C1 (centres undefined),121% (inactive)
20,Cc1[nH]c2ccccc2c1C1(O)C(=O)N(Cc2ccccc2)c2ccc(Cl)cc21 (centres undefined),28% (inactive)
21,Cc1c(CNC2CCCCCC2)c(C(=O)O)c(C)n1Cc1ccc(F)cc1,98% (inactive)
22,COc1cc(NC(=O)C(CC(C)C)NS(=O)(=O)c2ccc3c(c2)oc(=O)n3C)c(C(=O)O)cc1OC (centres undefined),124% (inactive)
23,CCOC(=O)c1sc(NC(=O)c2cc3nc(-c4ccccc4)cc(C(F)(F)F)n3n2)c(C(=O)OCC)c1C,63% (inactive)
24,COc1cccc(NC(=O)CCc2nc3c(C)nn(-c4ccc(C)cc4)c3n(C)c2=O)c1,72% (inactive)

row,Structure (SMILES),survival
1,Cc1ccc(C)c(Cn2c(C(C)NC(=O)c3ccc(F)cc3)nc3ccccc32)c1 (centres undefined),83% (inactive)
2,O=C(Cn1c(C(=O)NC2CCCCC2)cc2sccc21)c1ccccc1,136% (inactive)
3,CCc1nn2c(-c3ccco3)ccnc2c1-c1ccc(F)cc1,71% (inactive)
4,COc1cccc(NC(=O)CSc2nnc(-c3cccc(OC)c3)o2)c1,90% (inactive)
5,O=C(Cn1c(=O)nc(-c2ccccc2)c2ccccc21)NCc1ccccc1Cl,73% (inactive)
6,COCCNC(=O)C(=O)NCC(c1ccc2c(c1)OCO2)N1CCOCC1 (centres undefined),-3% (active)
7,CCc1ccc(NC(=O)C2CCN(S(=O)(=O)c3cccc(-c4noc(C)n4)c3)CC2)cc1,90% (inactive)
8,CCCOc1ccc(-c2nc3ccccc3c(=O)o2)cc1,70% (inactive)
9,Cc1nc2c(-c3ccccc3)c(C)[nH]n2c(=O)c1Cc1ccc(Br)cc1,-5% (active)
10,O=S(=O)(c1ccccc1)c1nnn2c1nc(NCc1ccc(Cl)cc1)c1sccc12,88% (inactive)
11,CC(OC(=O)c1cc2sccc2n1C)C(=O)NCC1CCCO1 (centres undefined),107% (inactive)
12,CCOC(=O)c1cnc2c(ccc3ccccc32)c1Nc1cccc(Cl)c1,23% (inactive)
13,CS(=O)(=O)CCC(C(=O)Nc1cccc(C(F)(F)F)c1)N1Cc2ccccc2C1=O (centres undefined),-1% (active)
14,COC(=O)c1cc2c(cc1NC(=O)c1cnn(-c3ccccc3)c1-n1cccc1)OCO2,80% (inactive)
15,CCCn1cc(S(=O)(=O)c2ccc(OC)cc2)c(=O)c2cc(F)c(N3CCCC(C)C3)cc21 (centres undefined),71% (inactive)
16,COc1nc(C)c(/C=C/C(=O)N(C(=O)NC2CCCCC2)C2CCCCC2)c(OC)n1,101% (inactive)
17,Cn1c(=O)c(=O)n(C)c2cc(N3CCOCC3)c(NS(=O)(=O)c3ccc(Cl)cc3)cc21,-3% (active)
18,CCc1cccc(NC(=O)CSc2nc3ccccc3nc2N2CCCCC2)c1,-13% (active)
19,Cc1cccc(CNC(=O)CCCN2C(=O)CCn3nc(-c4cn(C)c5ccccc45)cc32)c1,-6% (active)
20,COc1ccc(CCNc2nc3ccccc3c3nc(-c4cccc(C)c4)nn23)cc1OC,24% (inactive)
21,Cc1nc(N2CCOCC2)c2c(C(=O)Nc3cccc(C(F)(F)F)c3)c(C)oc2n1,78% (inactive)
22,CCOc1ccc(C(=O)Nc2cccc(C(=O)OCc3cc(=O)n4nc(C5CC5)sc4n3)c2)cc1,51% (inactive)
23,CC(=O)N1CCCc2cc(S(=O)(=O)N(Cc3ccccc3)C(C)C)ccc21,73% (inactive)
24,O=C1CC(c2ccccc2)Cc2[nH]c(=O)c(C(=O)Nc3ccc(F)cc3)cc21 (centres undefined),75% (inactive)

row,Structure (SMILES),survival
1,CCc1ccc(-c2nn(-c3ccc(OC)cc3)c3c2cnc2ccc(OC)cc23)cc1,9% (active)
2,N#C/C(=C/c1ccc(Cl)cc1)c1nc(-c2ccc(Br)cc2)cs1,83% (inactive)
3,CCc1ccc(NC(=O)CN2CCN(C3CCCCC3)C(=O)C2=O)cc1,77% (inactive)
4,COc1ccc(OCCCn2c(=O)oc3ccc(C)cc32)cc1,2% (active)
5,Cc1ccccc1NC(=O)c1ccccc1NC(=O)c1ccccc1F,89% (inactive)
6,CCS(=O)(=O)c1ccccc1C(=O)Nc1ccc(-c2nc3ccccc3s2)cc1,77% (inactive)
7,O=C1NC(=Nc2ccccc2)S/C1=C\c1ccc(C(=O)O)cc1,113% (inactive)
8,CCC1CCc2c(sc(NC(=O)C3c4ccccc4Oc4ccccc43)c2C(=O)OC)C1 (centres undefined),80% (inactive)
9,COc1ccc(Cn2c(CNS(=O)(=O)c3ccc(C)c(C)c3)nc3cccnc32)cc1,-1% (active)
10,Cc1ccc(CN2CCC(CNC(=O)Nc3ccccc3F)CC2)cc1,118% (inactive)
11,COc1ccc(C2=C(C)C(=O)N(Cc3ccc(C(=O)NCc4ccccc4C)cc3)S2(=O)=O)cc1,66% (inactive)
12,CCN(CC)S(=O)(=O)c1ccc(C(=O)NCCSc2c(-c3ccc(OC)cc3)[nH]c3ccccc23)cc1,124% (inactive)
13,CC(=O)N1CCCC1c1nc2ccccc2n1Cc1cccc(C)c1 (centres undefined),85% (inactive)
14,CCSc1nc2ccc(C)cc2cc1C#N,111% (inactive)
15,CC(=O)Nc1cccc(NC(=O)Cn2c(-c3cccnc3)ccc(C#N)c2=O)c1,89% (inactive)
16,CCc1ccccc1NC(c1nnc(-c2cccc(F)c2)o1)c1ccc(F)cc1Cl (centres undefined),86% (inactive)
17,Cc1ccc(C)c(NC(=O)C(CC(C)C)N2Cc3ccccc3C2=O)c1 (centres undefined),159% (inactive)
18,CCN(CC)S(=O)(=O)c1cc(-c2onc(C)c2C)ccc1OC,87% (inactive)
19,O=C(CSc1ccc2ccccc2n1)Nc1nsc(-c2ccc(Cl)cc2)n1,68% (inactive)
20,CCOC(=O)c1c(-c2ccccc2)csc1NC(=O)c1nc(S(=O)(=O)CC)ncc1Cl,2% (active)
21,CCOC(=O)C1CCCN(C(=O)c2ccc(C)c(NC(=O)c3nsc4ccccc34)c2)C1 (centres undefined),123% (inactive)
22,COc1ccc(NCc2nc3ccccc3n2CCOc2ccccc2C)cc1,4% (active)
23,CC(C)(C)OC(=O)N1CCC(c2c(C(=O)NCc3ccc4c(c3)OCO4)cnn2-c2ccccc2Cl)CC1,75% (inactive)
24,CCCCN1C(=O)CN(C2CCCCCC2)C(=O)C1c1ccc(OCCC)c(OC)c1 (centres undefined),87% (inactive)

row,Structure (SMILES),survival
1,O=C(CSc1nc(=O)n(Cc2ccco2)c2c1CCC2)NCc1ccccc1,72% (inactive)
2,CNC(=O)C1CCC(Cn2c(=O)c3sccc3n(CC(=O)NCc3ccc(C)cc3)c2=O)CC1 (centres undefined),73% (inactive)
3,CC(=O)Nc1ccc(NS(=O)(=O)c2c(C(=O)N3CCCCCC3)c(C)n(C)c2C)cc1,65% (inactive)
4,COc1cc(Cl)c(C)cc1NC(=O)Cn1cc(S(=O)(=O)N2CCN(c3ccccc3F)CC2)c2ccccc2c1=O,68% (inactive)
5,Cc1ccc(-n2ncc3c(N4CCN(Cc5ccccc5)CC4)ncnc32)cc1,131% (inactive)
6,CCOC(=O)c1c(-c2ccc(OC)cc2)oc2ccc(OCc3ccc(F)cc3F)cc12,42% (inactive)
7,Cc1cc2c(cc1S(=O)(=O)NCc1ccc(F)cc1)OCC(=O)N2,82% (inactive)
8,CC(C)(C)C(=O)N1CCCC(c2nc3c(nnn3Cc3ccc(C(C)(C)C)cc3)c(=O)[nH]2)C1 (centres undefined),50% (active)
9,Fc1ccc(-c2cc(C(F)(F)F)nc(NCc3ccccc3)n2)cc1,93% (inactive)
10,CCCCN(CCCNC(=O)CN1N=C(c2ccc(C)cc2)CCC1=O)c1ccccc1,101% (inactive)
11,O=c1c2ccccc2n(Cc2c(F)cccc2Cl)c(=O)n1CCc1ccccc1,83% (inactive)
12,CC1CCN(c2nc(-c3ccc(C(C)(C)C)cc3)nc3ccccc23)CC1,3% (active)
13,CC(C)OC(=O)C1=C(N)OC2=C(C(=O)CCC2)C1c1ccccc1F (centres undefined),114% (inactive)
14,COc1cc(NS(=O)(=O)c2cc(Br)cc3c2N(C(C)=O)C(C)C3)cc(OC)c1 (centres undefined),-3% (active)
15,Cc1ccc(C(=O)N(c2ccc(C)cc2)S(=O)(=O)c2ccc(Cl)cc2)cc1,73% (inactive)
16,CCOc1ccc(-n2c(=O)c3c(C)c(C)sc3n(Cc3ccccc3C)c2=O)cc1,89% (inactive)
17,CCOC(=O)c1cccc(NS(=O)(=O)c2cc(Br)cc3c2N(C(=O)C2CC2)CC3)c1,151% (inactive)
18,CCN(CC)C(=O)c1sc2c(c1C)c(=O)n(-c1ccc(C)c(C)c1)c(=O)n2Cc1cc(=O)n2c(C)cccc2n1,22% (inactive)
19,CCC(Sc1nnc(C)n2c1cc1sccc12)C(=O)Nc1ccccc1F (centres undefined),79% (inactive)
20,O=C(O)c1c(-c2ccccc2)oc2ccc(OCc3ccc(Cl)c(Cl)c3)cc12,0% (active)
21,COc1ccc(Nc2cc(C(=O)NCCCN(C)C3CCCCC3)c3ccccc3n2)cc1,99% (inactive)
22,COc1cc(C(=O)OCc2cc(=O)n3nc(C(C)C)sc3n2)cc(OC)c1OC,78% (inactive)
